MEKK2mut PB1 HTS – signal of MEK5 binding to mutant human MEKK2 PB1 domain; percent response, % at 10 µM; bead flow cytometry, Alexa488-MEK5 binding to MEKK2 mutant; actives 0.35% (n = 290,000); in the data active = percent response above about 24%, passing the limit was not always enough
MEKK2 WT-MEK5 – raises or lowers MEK5 binding to wildtype human MEKK2 PB1 domain | actives 1.1% (n = 290,000) | bead flow cytometry, Alexa488-MEK5 binding to MEKK2 WT; actives lie on both sides | AID 1531 | Q9Y2U5 | binding response (% of control), % at 10 µM; in the data active = binding response below about 67% or above about 130%
MEKK3 PB1 HTS – MEKK3-MEK5 PB1 interaction, increase or decrease; bead-based flow cytometry, Alexa488-MEK5 binding to MEKK3; actives lie on both sides; 0 = blocked by unlabeled MEK5, 100 = vehicle; binding response (% of control), % at 10 µM; actives 1.4% (n = 290,000); AID 1529;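 active = binding response more than 3 SD above or below the average of its plate-row segment, actives on both sides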;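 also: Alexa488 bead fluorescence after subtracting the streptavidin-only scavenger bead signal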
Target sequence (Q99759 whole entry, looked up): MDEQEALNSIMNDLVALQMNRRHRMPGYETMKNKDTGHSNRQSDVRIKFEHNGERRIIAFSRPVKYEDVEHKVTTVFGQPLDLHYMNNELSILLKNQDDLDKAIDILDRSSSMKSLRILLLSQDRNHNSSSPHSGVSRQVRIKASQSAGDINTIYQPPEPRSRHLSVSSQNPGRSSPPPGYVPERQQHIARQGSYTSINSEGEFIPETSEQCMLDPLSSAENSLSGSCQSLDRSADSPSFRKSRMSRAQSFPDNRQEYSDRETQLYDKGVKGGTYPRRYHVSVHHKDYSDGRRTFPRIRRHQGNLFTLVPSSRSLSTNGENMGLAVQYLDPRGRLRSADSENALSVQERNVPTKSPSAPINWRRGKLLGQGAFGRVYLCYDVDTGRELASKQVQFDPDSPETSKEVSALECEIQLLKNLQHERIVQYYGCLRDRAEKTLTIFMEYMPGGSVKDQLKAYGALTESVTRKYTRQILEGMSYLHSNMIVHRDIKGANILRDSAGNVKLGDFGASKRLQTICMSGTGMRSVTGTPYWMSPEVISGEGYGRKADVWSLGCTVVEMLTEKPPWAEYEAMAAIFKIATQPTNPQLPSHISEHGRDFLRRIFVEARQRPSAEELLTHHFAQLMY
VLA-4 inh – inhibition in a human VLA-4 binding assay | VLA-4 expressing cells, ligand binding flow cytometry | inhibition, % (about 7 µM as worked out from the volumes in the protocol) | actives 0.2% (n = 330,000) | AID 2557; in the data active = inhibition above about 50%
MEKK2wt confirm – raises or lowers MEK5 binding to wildtype human MEKK2, retest; bead flow cytometry, Alexa488-MEK5 binding to MEKK2 WT; actives lie on both sides; actives 2.4% (n = 5,900); AID 1892; binding response (% of control), % at 10 µM; shares compounds with MEKK3 PB1 HTS; in the data active = binding response below about 16% or above about 210%; inactive = in between
MEKK2mut confirm – signal of MEK5 binding to mutant human MEKK2, retest; shares compounds with MEKK3 PB1 HTS; actives 2% (n = 5,900); percent response, % at 10 µM; bead flow cytometry, Alexa488-MEK5 binding to MEKK2 mutant; in the data active = percent response mostly above about 71%, no sharp cut-off; inactive = mostly below about 38%;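 also: higher means compound restores mutant binding toward wildtype level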
MEKK3-MEK5 inh – MEKK3-MEK5 PB1 inhibition, single concentration confirmation; actives 1.8% (n = 5,900); binding response (% of control), % at 10 µM; shares compounds with MEKK3 PB1 HTS; bead flow cytometry, Alexa488-MEK5 binding to MEKK3; active compounds read low;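 active = binding response below 72% of control, or above a set upper limit, though filed actives all read lower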;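 also: 100% = DMSO only wells and 0% = binding blocked by excess unlabeled MEK5; lower values mean stronger disruption of MEK5 binding to MEKK3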
Starred values were filed as active, the others as inactive; . = not tested or not shown; [ ] = remark or other dose. This is a sample that favours compounds with a hit; in the whole collection about 2.2% have one here.

SMILES	MEKK2mut PB1 HTS	MEKK2 WT-MEK5	MEKK3 PB1 HTS	VLA-4 inh	MEKK2wt confirm	MEKK2mut confirm	MEKK3-MEK5 inh
Cn1c(=O)[nH]c(=O)c2[nH]c(N(Cc3ccccc3)Cc3ccccc3)nc21	15	121	122*	8	98	0	101
COc1ccc(CNc2nc(-c3cccnc3)nn2C(C)=O)cc1	-42	7.0*[inhibitor]	5.0*[inhibitor]	-5	107	2	106
Cc1ccc(S(=O)(=O)N2CCCCC2C(=O)N(C)c2ccccc2)cc1 (configuration not stated)	2	98	99	7	.	.	.
NS(=O)(=O)c1ccc(NC(=O)COC(=O)c2ncc(Cl)c(Cl)c2Cl)cc1	.	.	.	1	.	.	.
CCN(CC)CCCNC(=O)c1[nH]c2ccccc2c1Sc1ccc(Cl)cc1	38*	163*	105	-3	167	46	106
COc1ccc(/C=N/Nc2cc(C)nc3ccccc23)cc1	43*	228*	112	9	177	48	111
CCN(CC)S(=O)(=O)c1ccc(OCC(=O)NCc2ccccc2)cc1	-19	38*[inhibitor]	27*[inhibitor]	11	98	-4	102
Cc1ccccc1C(=O)Nc1ccnn1C1CCN(Cc2cnn(C)c2)CC1	7	105	102	2	.	.	.
Fc1ccc(CSc2ncnc3scc(-c4ccccc4)c23)cc1	52*	103	108	3	96	-4	101
CCCCOc1ccc(C(=O)NCC(=O)NCCOc2ccccc2)cc1	.	.	.	-11	.	.	.
CNC[C@@H](CC1CCCCC1)NC[C@H](CC(C)C)NCCc1cccc(C(F)(F)F)c1	33*	234*	109	.	159	36	107
CC(C)c1nnc(NC(=O)CS(=O)(=O)c2ccccc2)s1	-4	96	100	14	.	.	.
CC(=O)N1CCN(c2ccc(NC(=O)c3ccc(OCc4ccccc4)cc3)cc2)CC1	-7	75	62*[inhibitor]	-8	101	-3	98
NC(=O)NC(=O)COC(=O)c1cccnc1Nc1ccccc1F	-49	62*[inhibitor]	65*[inhibitor]	7	107	2	107
Cc1ccc(CN2CCN(Cc3ccc4cccc(F)c4n3)CC2CCO)cc1 (configuration not stated)	2	105	101	3	.	.	.
CC(C)C[C@H](NC(=O)c1[nH]cnc1C(=O)N[C@@H](C)c1ccccc1)C(=O)OCc1ccccc1	1	1.0*[inhibitor]	1.0*[inhibitor]	-25	102	-2	105
N/C(=N\OC(=O)c1ccccc1)c1ccn[nH]1	1	103	102	-19	.	.	.
CC(=O)N1CCN(c2ccc(NC(=O)c3cccc(OCc4ccccc4)c3)cc2)CC1	-3	92	94	-8	.	.	.
COCCn1c(SCC(=O)Nc2ccc(OC)cc2)nnc1-c1ccoc1C	-3	98	105	2	.	.	.
CCCCCCOc1ccc(/C(C)=N/NC2=NCCN2)cc1[N+](=O)[O-]	46	203*	109	9	226*	68	112
COc1cc(C2C(C#N)=C(N)Oc3cc(O)ccc32)cc(OC)c1OC (configuration not stated)	-21	13*[inhibitor]	10*[inhibitor]	1	95	-3	99
Cc1ccc(Sc2cc(NCCCO)c([N+](=O)[O-])c3nonc23)cc1	3	112	108	9	.	.	.
N#CCCNC(=O)Cn1c(COc2ccc(Cl)cc2)nc2ccccc21	1	108	143*	2	96	0	97
O=C(Cn1cnc2ccccc2c1=O)Nc1nnc(SCc2ccc(Cl)cc2)s1	-12	32*[inhibitor]	35*[inhibitor]	0	107	7	107
O=C(c1ccc(NS(=O)(=O)c2ccccc2)cc1)N1CCN(c2ccccc2)CC1	.	.	.	10	.	.	.
